This is part of a sample that, as a whole, favours compounds with a hit. Of some 79,000 tested, about 15% had one in any assay. Calls of active or inactive are those of the source. No stated cut-off is given here; in the data, active means growth inhibition above about 70%; inactive means the rest.
Experiments:
[1] = NCI Yeast Anticancer Drug Screen. Data for the rad52 strain (AID 147);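 further: 0% = growth of vehicle-treated control cultures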; conditions: S. cerevisiae rad52 mutant growth inhibition, stronger effect = higher value
Procedure, shortened: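 Compounds are applied to a genetically defined yeast strain lacking normal DNA damage repair, and inhibition of growth is expressed relative to cultures given vehicle only.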

[2] = NCI Yeast Anticancer Drug Screen. Data for the wt1 strain (AID 149);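 further: 0% = growth of vehicle-treated wt1 cultures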; conditions: S. cerevisiae wt1 strain (SPY 50644) growth inhibition, stronger effect = higher value
Procedure, shortened: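 Using yeast strain wt1, compound-induced growth inhibition was determined against vehicle-treated cultures.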

[3] = NCI Yeast Anticancer Drug Screen. Data for the rad50EPP+ strain (AID 151);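 further: 0% = growth of vehicle-treated control cultures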; conditions: S. cerevisiae rad50 mutant strain, stronger effect = higher value
Procedure, shortened: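 Compounds were applied to the rad50EPP+ yeast strain, which bears a defined DNA repair alteration, and growth inhibition was determined relative to vehicle-treated cultures.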

[4] = NCI Yeast Anticancer Drug Screen. Data for the rad50 strain (AID 155);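 further: 0% = growth of vehicle-only cultures of the same strain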; conditions: S. cerevisiae rad50 strain growth inhibition, stronger effect = higher value
Procedure, shortened: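 Relative growth inhibition (compound vs vehicle) was measured in yeast with a defined repair-gene alteration.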

[5] = NCI Yeast Anticancer Drug Screen. Data for the mec2-1 strain (AID 157); conditions: S. cerevisiae mec2-1 strain, stronger effect = higher value
Procedure, shortened: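 Strain: mec2-1 (DNA repair/cell cycle alteration). Compound exposure, then growth measured; inhibition expressed relative to vehicle.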

[6] = NCI Yeast Anticancer Drug Screen. Data for the rad14 strain (AID 159);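 further: 0% = growth of vehicle-treated control cultures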; conditions: S. cerevisiae rad14 strain growth inhibition, stronger effect = higher value
Procedure, shortened: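 Screen for anticancer potential: a yeast strain altered in DNA damage repair is grown with compound, and reduced growth is quantified against vehicle controls.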

[7] = NCI Yeast Anticancer Drug Screen. Data for the sgs1 mgt1 strain (AID 161);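 further: 0% = growth of cultures given vehicle only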; conditions: S. cerevisiae sgs1 mgt1 strain, stronger effect = higher value
Procedure, shortened: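 Mutant yeast exposed to compound; growth scored against vehicle-only wells.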

[8] = NCI Yeast Anticancer Drug Screen. Data for the CLN2oe strain (AID 163);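 further: 0% = growth of vehicle-only control cultures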; conditions: S. cerevisiae CLN2oe strain, stronger effect = higher value
Procedure, shortened: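 Growth of a genetically modified yeast strain is measured after compound exposure and compared with cultures given vehicle alone.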

[9] = NCI Yeast Anticancer Drug Screen. Data for the cln2 rad14 strain (AID 165);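 further: 0% = growth equal to vehicle treated cultures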; conditions: S. cerevisiae cln2 rad14 strain, stronger effect = higher value
Procedure, shortened: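 Compounds are applied to the cln2 rad14 yeast strain, and growth is then compared with that of vehicle-treated cultures to give inhibition.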

[10] = NCI Yeast Anticancer Drug Screen. Data for the bub3 strain (AID 167); conditions: S. cerevisiae bub3 mutant strain, stronger effect = higher value
Procedure, shortened: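 Screening used yeast with an engineered genetic alteration affecting cell cycle control. Compound-exposed cultures were compared with vehicle cultures, and reduced growth was taken as inhibition.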

[11] = NCI Yeast Anticancer Drug Screen. Data for the wt2 strain (AID 169);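 further: 0% = growth of vehicle-treated yeast cultures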; conditions: S. cerevisiae wt2 strain growth inhibition, stronger effect = higher value
Procedure, shortened: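 This strain belongs to a panel of yeast strains with defined genetic alterations in DNA damage repair or cell cycle control. Compounds are applied, and growth inhibition is measured against vehicle-treated cultures.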

[12] = NCI Yeast Anticancer Drug Screen. Data for the mlh1 strain (AID 171);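 further: 0% = growth of vehicle-treated control cultures of the same strain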; conditions: S. cerevisiae mlh1 strain growth inhibition, stronger effect = higher value
Procedure, shortened: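 Growth of the mutant yeast strain after compound exposure, expressed as inhibition relative to vehicle-only controls.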

[13] = NCI Yeast Anticancer Drug Screen. Data for the sgs1 strain (AID 173);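 further: 0% = growth of vehicle-only control cultures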; conditions: S. cerevisiae sgs1 mutant, stronger effect = higher value
Procedure, shortened: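 Growth of a yeast strain bearing a defined genetic alteration is measured after compound treatment. Inhibition is expressed relative to vehicle-only controls.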

[14] = NCI Yeast Anticancer Drug Screen. Data for the mlh1 rad18 strain (AID 175); conditions: S. cerevisiae mlh1 rad18 strain growth inhibition, stronger effect = higher value
Procedure, shortened: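 Read-out is yeast growth inhibition, calculated against vehicle-only controls. The compound was applied to a strain engineered with DNA damage repair alterations.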

[15] = NCI Yeast Anticancer Drug Screen. Data for the rad18 strain (AID 177); conditions: S. cerevisiae rad18 mutant growth inhibition, stronger effect = higher value
Procedure, shortened: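 Growth of the mutant yeast strain after compound exposure, normalised to vehicle-only cultures.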

[16] = at 5.0 µM (retest, dose inferred, filed as 0.5)
[17] = at 50.0 µM (retest, dose inferred, filed as 5.0)

Measured: growth inhibition

CC(C)C(c1ccccc1)c1ccccc1
active: [1]; at 100.0 µM 77% | [3]; at 100.0 µM 93% | [4]; [17] 70% | [4]; at 100.0 µM 93% | [5]; at 100.0 µM 99% | [6]; at 100.0 µM 70% | [13]; at 100.0 µM 99%
inactive: [1]; at 1.2 µM 4% | [1]; at 3.7 µM 9% | [1]; at 11.0 µM 9% | [1]; at 33.0 µM 8% | [2]; at 1.2 µM -1% | [2]; at 3.7 µM -1% | [2]; at 11.0 µM 0% | [2]; at 33.0 µM -2% | [2]; at 100.0 µM 49% | [3]; at 1.2 µM 3% | [3]; at 3.7 µM 6% | [3]; at 11.0 µM 14% | [3]; at 33.0 µM 43% | [4]; at 1.2 µM 1% | [4]; at 3.7 µM 18% | [4]; [16] -144% | [4]; at 11.0 µM 9% | [4]; at 33.0 µM 10% | [4]; at 50.0 µM 10% | [5]; at 1.2 µM 2% | [5]; at 3.7 µM 3% | [5]; [16] -50% | [5]; at 11.0 µM -10% | [5]; at 33.0 µM 1% | [5]; [17] -32% | [5]; at 50.0 µM 49.4% | [6]; at 1.2 µM -1% | [6]; at 3.7 µM -5% | [6]; at 11.0 µM 2% | [6]; at 33.0 µM 7% | [7]; [16] -54% | [7]; [17] -37% | [7]; at 50.0 µM 52.2% | [8]; at 1.2 µM -5% | [8]; at 3.7 µM -1% | [8]; at 11.0 µM 2% | [8]; at 33.0 µM 1% | [8]; at 100.0 µM 69% | [9]; [16] -52% | [9]; [17] -33% | [9]; at 50.0 µM 16% | [10]; at 1.2 µM -6% | [10]; at 3.7 µM 1% | [10]; [16] -67% | [10]; at 11.0 µM -4% | [10]; at 33.0 µM -4% | [10]; [17] 44% | [10]; at 50.0 µM -0.75% | [10]; at 100.0 µM 66% | [11]; at 1.2 µM -2% | [11]; at 3.7 µM -2% | [11]; at 11.0 µM -1% | [11]; at 33.0 µM 1% | [11]; at 100.0 µM 56% | [12]; at 1.2 µM 3% | [12]; at 3.7 µM 0% | [12]; at 11.0 µM 0% | [12]; at 33.0 µM 2% | [12]; at 100.0 µM 60% | [13]; at 1.2 µM -1% | [13]; at 3.7 µM -3% | [13]; at 11.0 µM -3% | [13]; at 33.0 µM -3% | [14]; [16] -113% | [14]; [17] -101% | [14]; at 50.0 µM 29.2% | [15]; at 1.2 µM 3% | [15]; at 3.7 µM -1% | [15]; at 11.0 µM 3% | [15]; at 33.0 µM 3% | [15]; at 100.0 µM 59%

O=[N+]([O-])c1cc(Cl)ccc1S(=O)(=O)c1ccc(Cl)cc1[N+](=O)[O-]
inactive: [1]; at 1.2 µM -25% | [1]; at 3.7 µM -8% | [1]; at 11.0 µM 40% | [2]; at 1.2 µM -13% | [2]; at 3.7 µM -19% | [2]; at 11.0 µM 0% | [3]; at 1.2 µM -6% | [3]; at 3.7 µM 20% | [3]; at 11.0 µM 55% | [3]; at 100.0 µM 64% | [4]; at 1.2 µM -31% | [4]; at 3.7 µM -21% | [4]; [16] 14% | [4]; at 11.0 µM 41% | [5]; at 1.2 µM -12% | [5]; at 3.7 µM 10% | [5]; [16] 4% | [5]; at 11.0 µM 20% | [6]; at 1.2 µM -15% | [6]; at 3.7 µM -11% | [6]; at 11.0 µM 25% | [7]; [16] 16% | [8]; at 1.2 µM -2% | [8]; at 3.7 µM -4% | [8]; at 11.0 µM 9% | [9]; [16] 13% | [10]; at 1.2 µM -21% | [10]; at 3.7 µM 7% | [11]; at 1.2 µM 0% | [11]; at 3.7 µM 4% | [11]; at 11.0 µM 21% | [12]; at 1.2 µM -3% | [12]; at 3.7 µM 3% | [12]; at 11.0 µM 44% | [13]; at 1.2 µM -3% | [13]; at 3.7 µM 13% | [13]; at 11.0 µM 35% | [14]; [16] 25% | [15]; at 1.2 µM 8% | [15]; at 3.7 µM 9% | [15]; at 11.0 µM 63%
active: [1]; at 33.0 µM 86% | [1]; at 100.0 µM 78% | [2]; at 33.0 µM 85% | [2]; at 100.0 µM 78% | [3]; at 33.0 µM 72% | [4]; at 33.0 µM 90% | [4]; [17] 92% | [4]; at 50.0 µM 76.8% | [4]; at 100.0 µM 81% | [5]; at 33.0 µM 89% | [5]; [17] 93% | [5]; at 50.0 µM 83% | [5]; at 100.0 µM 84% | [6]; at 33.0 µM 88% | [6]; at 100.0 µM 81% | [7]; [17] 91% | [7]; at 50.0 µM 84.3% | [8]; at 33.0 µM 82% | [8]; at 100.0 µM 79% | [9]; [17] 91% | [9]; at 50.0 µM 79.9% | [10]; [16] 73% | [10]; at 11.0 µM 80% | [10]; at 33.0 µM 93% | [10]; [17] 94% | [10]; at 50.0 µM 83.7% | [10]; at 100.0 µM 90% | [11]; at 33.0 µM 88% | [11]; at 100.0 µM 84% | [12]; at 33.0 µM 85% | [12]; at 100.0 µM 80% | [13]; at 33.0 µM 91% | [13]; at 100.0 µM 84% | [14]; [17] 91% | [14]; at 50.0 µM 80.8% | [15]; at 33.0 µM 91% | [15]; at 100.0 µM 87%

— PubChem BioAssay (NCI)
